This is an account of results in PMC7862700, “An all-to-all approach to the identification of sequence-specific readers for epigenetic DNA modifications on cytosine”.

What all share (test): DAPPL (digital affinity profiling via proximity ligation, sequencing); 10 mM Tris-HCl pH 7.5, 50 mM NaCl, 1 mM DTT, 4% glycerol, room temperature, 30 min; GST-TFs on glutathione beads, 16-mer random dsDNA library, 0.1% formaldehyde crosslink after washing; high values mean tight binding
Common to all, as to conditions: protein: recombinant; tags: N-terminal GST; dsDNA, one strand shown

One assay deals with T1, GABPA (Homo sapiens, UniProt Q06546 1-454).
T1 sequence: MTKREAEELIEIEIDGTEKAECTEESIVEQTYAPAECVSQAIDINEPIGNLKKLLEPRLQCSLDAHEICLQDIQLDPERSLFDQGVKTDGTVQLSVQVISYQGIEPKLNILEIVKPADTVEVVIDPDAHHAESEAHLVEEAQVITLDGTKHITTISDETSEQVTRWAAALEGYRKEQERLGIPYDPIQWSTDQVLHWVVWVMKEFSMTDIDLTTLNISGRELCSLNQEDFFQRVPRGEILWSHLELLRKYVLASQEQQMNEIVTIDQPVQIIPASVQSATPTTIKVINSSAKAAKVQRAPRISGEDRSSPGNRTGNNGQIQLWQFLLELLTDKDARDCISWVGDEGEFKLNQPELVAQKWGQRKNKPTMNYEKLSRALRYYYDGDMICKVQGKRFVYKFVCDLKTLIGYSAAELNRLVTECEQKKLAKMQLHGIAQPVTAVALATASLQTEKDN
In short, it runs like this: (§1)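 Pools were built from human transcription factors expressed in yeast as GST fusions, captured on glutathione beads and DNA-barcoded, along with a tag-only sample. Incubation with 200 nmole of a 16-mer random double-stranded DNA library lasted 30 min at room temperature in Tris/NaCl/DTT/glycerol buffer, and was followed by washing, 0.1% formaldehyde crosslinking, proximity ligation, PCR amplification and Illumina NextSeq500 sequencing. Binding signal is the quotient of each hexamer's read frequency for a factor and its frequency for the tag-only sample.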

The next assay concerns the target T2, ERG (Homo sapiens, UniProt P11308 1-479).
T2 sequence: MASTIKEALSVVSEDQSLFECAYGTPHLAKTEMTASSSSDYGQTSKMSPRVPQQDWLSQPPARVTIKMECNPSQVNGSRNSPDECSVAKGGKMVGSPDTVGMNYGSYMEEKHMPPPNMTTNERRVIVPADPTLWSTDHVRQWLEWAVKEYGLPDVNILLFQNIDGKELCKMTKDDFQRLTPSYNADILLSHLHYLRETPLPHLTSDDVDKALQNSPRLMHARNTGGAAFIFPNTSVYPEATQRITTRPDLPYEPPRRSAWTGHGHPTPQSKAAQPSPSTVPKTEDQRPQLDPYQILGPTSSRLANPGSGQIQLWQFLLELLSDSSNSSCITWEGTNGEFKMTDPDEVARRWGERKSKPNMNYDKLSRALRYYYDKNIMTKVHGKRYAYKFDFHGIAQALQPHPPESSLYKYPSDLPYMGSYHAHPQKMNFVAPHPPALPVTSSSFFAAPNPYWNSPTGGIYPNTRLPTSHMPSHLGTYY
In short, it runs like this:
as §1

For another assay, the target named is ELF1 (Homo sapiens, UniProt P32519 1-619). The method, boiled down: as §1
The next assay concerns the target T3, EHF (Homo sapiens, UniProt Q9NZC4 1-300).
T3 sequence: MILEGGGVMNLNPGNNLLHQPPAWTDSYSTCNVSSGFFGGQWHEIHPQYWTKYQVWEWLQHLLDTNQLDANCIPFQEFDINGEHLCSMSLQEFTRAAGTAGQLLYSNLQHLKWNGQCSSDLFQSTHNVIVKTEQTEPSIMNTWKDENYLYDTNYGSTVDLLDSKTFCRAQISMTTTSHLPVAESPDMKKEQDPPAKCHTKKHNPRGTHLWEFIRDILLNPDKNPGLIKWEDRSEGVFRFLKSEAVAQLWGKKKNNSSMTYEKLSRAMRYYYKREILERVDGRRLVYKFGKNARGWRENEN
In short, it runs like this:
as §1

In another assay the target is SPI1 (Homo sapiens, UniProt P17947 1-270). In short, it runs like this:
as §1

The next assay addresses SPIB (Homo sapiens, UniProt Q01892 1-262). In short, it runs like this:
as §1

The next assay deals with T4, FEV (Homo sapiens, UniProt Q99581 1-238).
T4 sequence: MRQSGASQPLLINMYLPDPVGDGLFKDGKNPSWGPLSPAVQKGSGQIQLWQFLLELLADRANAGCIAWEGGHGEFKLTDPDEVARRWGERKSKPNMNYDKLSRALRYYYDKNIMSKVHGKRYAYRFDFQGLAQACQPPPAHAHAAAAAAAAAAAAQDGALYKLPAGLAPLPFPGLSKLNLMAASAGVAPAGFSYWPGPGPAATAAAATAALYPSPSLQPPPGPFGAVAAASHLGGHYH
In short, it runs like this:
as §1

The next assay concerns the target ETV5 (Homo sapiens, UniProt P41161 1-510). The method, boiled down: as §1
In a further assay the target is ELF4 (Homo sapiens, UniProt Q99607 1-663). In short, it runs like this: as §1
The next assay has as its target T5, ETV2 (Homo sapiens, UniProt O00321 1-342).
T5 sequence: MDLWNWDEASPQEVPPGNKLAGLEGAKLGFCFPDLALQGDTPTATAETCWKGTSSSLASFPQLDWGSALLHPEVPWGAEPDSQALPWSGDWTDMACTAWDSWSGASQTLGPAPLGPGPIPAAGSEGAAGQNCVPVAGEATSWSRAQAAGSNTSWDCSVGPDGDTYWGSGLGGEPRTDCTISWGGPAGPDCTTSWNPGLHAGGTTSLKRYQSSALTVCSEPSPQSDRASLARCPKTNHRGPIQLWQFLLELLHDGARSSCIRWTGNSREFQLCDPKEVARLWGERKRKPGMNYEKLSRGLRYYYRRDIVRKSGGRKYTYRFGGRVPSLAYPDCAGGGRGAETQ
The method, boiled down: as §1

Another assay deals with ETV1 (Homo sapiens, UniProt P50549 1-477). The method, boiled down: as §1
For another assay, the target named is T6, ERF (Homo sapiens, UniProt P50548 1-548).
T6 sequence: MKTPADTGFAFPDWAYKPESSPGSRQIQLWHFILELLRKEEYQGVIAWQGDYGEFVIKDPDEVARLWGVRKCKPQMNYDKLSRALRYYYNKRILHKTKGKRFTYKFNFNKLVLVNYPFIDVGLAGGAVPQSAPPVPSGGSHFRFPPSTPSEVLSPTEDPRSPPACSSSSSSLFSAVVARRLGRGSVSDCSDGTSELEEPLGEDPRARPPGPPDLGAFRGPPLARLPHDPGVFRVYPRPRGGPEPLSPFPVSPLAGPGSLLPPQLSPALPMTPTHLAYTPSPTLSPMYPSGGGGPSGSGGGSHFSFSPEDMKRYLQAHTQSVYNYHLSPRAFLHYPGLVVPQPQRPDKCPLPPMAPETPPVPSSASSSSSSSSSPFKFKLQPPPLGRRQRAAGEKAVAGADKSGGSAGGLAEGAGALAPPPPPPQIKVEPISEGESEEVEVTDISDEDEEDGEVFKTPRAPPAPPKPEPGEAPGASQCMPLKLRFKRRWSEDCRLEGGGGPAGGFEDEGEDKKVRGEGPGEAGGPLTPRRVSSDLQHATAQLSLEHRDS
In short, it runs like this: as §1

Another assay addresses T7, ETV3L (Homo sapiens, UniProt Q6ZN32 1-361).
T7 sequence: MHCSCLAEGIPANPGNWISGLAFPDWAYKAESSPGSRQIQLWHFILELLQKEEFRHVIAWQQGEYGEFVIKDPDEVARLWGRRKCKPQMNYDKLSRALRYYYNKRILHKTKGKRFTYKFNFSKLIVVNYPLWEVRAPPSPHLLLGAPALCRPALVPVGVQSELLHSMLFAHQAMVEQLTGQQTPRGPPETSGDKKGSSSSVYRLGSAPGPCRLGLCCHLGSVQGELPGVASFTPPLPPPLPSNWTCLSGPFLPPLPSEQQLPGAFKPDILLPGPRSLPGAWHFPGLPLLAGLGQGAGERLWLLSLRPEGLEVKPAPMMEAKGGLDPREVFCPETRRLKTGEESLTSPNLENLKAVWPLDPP
The method, boiled down:
as §1

The target of the next assay is T8, SPDEF (Homo sapiens, UniProt O95238 1-335).
T8 sequence: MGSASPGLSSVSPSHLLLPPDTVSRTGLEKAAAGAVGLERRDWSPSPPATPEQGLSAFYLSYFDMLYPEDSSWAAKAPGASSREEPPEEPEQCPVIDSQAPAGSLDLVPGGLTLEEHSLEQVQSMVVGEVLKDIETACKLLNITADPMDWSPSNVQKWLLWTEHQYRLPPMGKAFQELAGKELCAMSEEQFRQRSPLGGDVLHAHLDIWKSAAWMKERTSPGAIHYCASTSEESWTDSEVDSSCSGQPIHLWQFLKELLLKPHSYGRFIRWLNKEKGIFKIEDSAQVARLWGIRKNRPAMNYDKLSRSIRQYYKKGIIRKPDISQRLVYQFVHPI
The method, boiled down: as §1

The next assay deals with T9, ETV7 (Homo sapiens, UniProt Q9Y603 1-341).
T9 sequence: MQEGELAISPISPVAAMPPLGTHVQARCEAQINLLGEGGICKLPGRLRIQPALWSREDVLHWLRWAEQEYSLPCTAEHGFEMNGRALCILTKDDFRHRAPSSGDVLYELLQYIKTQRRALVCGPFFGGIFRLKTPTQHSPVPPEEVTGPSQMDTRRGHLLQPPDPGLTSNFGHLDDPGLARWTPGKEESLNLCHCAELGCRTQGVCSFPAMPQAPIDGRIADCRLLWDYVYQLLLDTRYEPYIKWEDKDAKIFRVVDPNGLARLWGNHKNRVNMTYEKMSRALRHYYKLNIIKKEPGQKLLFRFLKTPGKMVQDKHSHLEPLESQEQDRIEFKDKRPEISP
The method, boiled down:
as §1

The target in another assay is T10, ETV3 (Homo sapiens, UniProt P41162-2 1-143).
T10 sequence: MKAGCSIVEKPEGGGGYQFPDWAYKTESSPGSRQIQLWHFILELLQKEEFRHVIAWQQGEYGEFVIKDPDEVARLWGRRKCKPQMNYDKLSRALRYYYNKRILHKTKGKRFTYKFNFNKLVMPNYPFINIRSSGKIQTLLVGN
The method, boiled down:
as §1

The target in the next assay is T11, ETS2 (Homo sapiens, UniProt P15036 1-469).
T11 sequence: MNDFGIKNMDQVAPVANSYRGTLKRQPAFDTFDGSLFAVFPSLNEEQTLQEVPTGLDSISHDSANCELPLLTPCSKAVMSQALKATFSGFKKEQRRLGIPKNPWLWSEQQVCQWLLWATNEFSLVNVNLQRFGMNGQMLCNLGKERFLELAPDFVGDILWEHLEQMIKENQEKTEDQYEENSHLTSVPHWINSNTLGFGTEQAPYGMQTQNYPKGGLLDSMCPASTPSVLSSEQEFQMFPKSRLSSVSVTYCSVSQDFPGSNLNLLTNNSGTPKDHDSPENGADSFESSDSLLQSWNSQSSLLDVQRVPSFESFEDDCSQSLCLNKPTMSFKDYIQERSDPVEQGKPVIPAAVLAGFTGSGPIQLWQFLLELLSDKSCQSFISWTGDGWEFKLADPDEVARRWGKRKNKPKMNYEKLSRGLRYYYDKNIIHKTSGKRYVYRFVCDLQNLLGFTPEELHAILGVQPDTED
In short, it runs like this:
as §1

Another assay deals with ETV6 (Homo sapiens, UniProt P41212 1-452). In short, it runs like this: as §1
Chain of ETV6 (P41212 whole entry): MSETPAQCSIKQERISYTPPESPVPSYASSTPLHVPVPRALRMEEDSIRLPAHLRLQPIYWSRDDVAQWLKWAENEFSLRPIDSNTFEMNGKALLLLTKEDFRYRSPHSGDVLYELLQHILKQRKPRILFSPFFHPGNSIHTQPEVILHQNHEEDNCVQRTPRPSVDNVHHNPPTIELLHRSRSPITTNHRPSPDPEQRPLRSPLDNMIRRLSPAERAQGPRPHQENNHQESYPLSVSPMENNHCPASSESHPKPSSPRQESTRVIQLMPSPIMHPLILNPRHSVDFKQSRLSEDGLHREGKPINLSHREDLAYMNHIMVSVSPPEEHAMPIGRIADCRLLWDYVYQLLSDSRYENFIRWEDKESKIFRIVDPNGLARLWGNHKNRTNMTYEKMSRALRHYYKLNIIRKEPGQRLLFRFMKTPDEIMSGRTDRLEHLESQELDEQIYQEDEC

Chain of ELF4 (Q99607 whole entry): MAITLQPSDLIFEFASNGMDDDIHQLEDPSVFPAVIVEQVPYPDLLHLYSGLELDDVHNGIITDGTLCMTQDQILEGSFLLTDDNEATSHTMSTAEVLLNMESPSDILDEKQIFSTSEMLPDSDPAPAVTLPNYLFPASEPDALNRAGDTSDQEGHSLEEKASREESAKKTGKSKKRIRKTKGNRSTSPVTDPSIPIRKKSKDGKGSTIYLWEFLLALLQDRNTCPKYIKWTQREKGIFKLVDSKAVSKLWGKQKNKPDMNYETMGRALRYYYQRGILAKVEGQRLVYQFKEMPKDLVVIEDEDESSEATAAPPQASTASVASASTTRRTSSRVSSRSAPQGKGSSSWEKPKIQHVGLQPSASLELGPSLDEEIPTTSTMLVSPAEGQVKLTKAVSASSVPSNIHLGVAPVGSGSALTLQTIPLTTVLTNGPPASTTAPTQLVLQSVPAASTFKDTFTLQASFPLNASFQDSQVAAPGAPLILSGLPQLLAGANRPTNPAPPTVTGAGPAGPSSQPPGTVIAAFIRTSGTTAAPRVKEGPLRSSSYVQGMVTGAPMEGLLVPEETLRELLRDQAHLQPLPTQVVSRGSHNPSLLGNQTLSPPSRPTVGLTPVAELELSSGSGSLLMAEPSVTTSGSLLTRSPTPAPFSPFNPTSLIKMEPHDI
Chain of ETV5 (P41161 whole entry): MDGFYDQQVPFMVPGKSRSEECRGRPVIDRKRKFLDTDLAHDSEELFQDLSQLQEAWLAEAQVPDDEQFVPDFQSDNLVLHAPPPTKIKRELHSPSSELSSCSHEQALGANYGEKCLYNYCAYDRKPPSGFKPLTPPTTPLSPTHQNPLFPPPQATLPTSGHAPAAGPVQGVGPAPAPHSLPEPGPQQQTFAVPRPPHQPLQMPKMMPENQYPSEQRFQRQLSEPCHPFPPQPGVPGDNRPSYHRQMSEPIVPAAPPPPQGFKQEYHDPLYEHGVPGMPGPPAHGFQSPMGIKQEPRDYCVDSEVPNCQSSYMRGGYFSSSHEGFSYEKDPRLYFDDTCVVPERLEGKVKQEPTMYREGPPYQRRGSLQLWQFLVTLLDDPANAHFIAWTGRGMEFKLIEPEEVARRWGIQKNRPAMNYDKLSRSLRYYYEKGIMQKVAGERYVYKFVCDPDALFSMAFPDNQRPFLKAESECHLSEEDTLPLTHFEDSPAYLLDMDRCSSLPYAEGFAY
Chain of SPIB (Q01892 whole entry): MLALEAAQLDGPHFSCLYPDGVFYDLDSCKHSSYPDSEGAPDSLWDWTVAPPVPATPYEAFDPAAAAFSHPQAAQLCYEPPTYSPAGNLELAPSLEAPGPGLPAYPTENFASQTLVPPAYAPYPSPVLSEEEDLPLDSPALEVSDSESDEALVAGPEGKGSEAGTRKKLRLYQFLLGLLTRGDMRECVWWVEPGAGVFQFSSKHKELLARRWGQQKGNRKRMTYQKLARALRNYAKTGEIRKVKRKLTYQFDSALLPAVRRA
Chain of ELF1 (P32519 whole entry): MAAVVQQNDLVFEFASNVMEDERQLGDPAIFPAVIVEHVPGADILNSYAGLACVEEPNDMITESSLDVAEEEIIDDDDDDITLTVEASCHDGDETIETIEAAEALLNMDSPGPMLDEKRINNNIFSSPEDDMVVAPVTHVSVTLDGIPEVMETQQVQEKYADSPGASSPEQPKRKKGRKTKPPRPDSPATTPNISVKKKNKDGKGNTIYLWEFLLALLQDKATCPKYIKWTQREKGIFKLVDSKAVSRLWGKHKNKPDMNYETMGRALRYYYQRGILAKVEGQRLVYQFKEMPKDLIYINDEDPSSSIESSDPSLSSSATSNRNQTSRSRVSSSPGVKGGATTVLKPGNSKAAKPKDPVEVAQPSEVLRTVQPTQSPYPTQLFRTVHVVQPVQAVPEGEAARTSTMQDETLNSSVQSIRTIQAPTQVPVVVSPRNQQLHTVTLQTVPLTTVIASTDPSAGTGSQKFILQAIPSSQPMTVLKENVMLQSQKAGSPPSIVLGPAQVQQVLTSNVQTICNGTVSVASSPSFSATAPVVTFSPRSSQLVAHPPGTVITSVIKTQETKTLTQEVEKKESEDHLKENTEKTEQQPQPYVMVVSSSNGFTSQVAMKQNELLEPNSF
Chain of ETV1 (P50549 whole entry): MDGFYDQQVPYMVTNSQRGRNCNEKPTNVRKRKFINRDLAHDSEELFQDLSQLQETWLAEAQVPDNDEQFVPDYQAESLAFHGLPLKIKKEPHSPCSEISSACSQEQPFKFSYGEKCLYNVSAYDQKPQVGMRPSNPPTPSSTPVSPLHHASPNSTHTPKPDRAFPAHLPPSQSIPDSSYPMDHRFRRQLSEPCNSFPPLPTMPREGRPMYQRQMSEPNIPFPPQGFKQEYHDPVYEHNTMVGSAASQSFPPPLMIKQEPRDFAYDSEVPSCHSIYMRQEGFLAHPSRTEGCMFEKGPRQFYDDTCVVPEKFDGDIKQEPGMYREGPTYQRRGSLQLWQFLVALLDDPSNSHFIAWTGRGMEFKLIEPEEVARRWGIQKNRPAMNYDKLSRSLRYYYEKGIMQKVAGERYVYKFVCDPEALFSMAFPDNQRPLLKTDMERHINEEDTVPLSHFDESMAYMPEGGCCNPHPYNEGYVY

As to ACTGGA, the binding signal with GABPA is 1.12 fold enrichment (6-mer frequency, TF over GST control); in the assay with ERG it was 1.08 fold enrichment (6-mer frequency, TF over GST control); with ELF1, 1.03 fold enrichment (6-mer frequency, TF over GST control); with EHF, 1.02 fold enrichment (6-mer frequency, TF over GST control); in the assay with SPI1 it was 1.1 fold enrichment (6-mer frequency, TF over GST control); with SPIB, 1.03 fold enrichment (6-mer frequency, TF over GST control). Besides, the binding signal with FEV was 1 fold enrichment (6-mer frequency, TF over GST control); with ETV5 it was 1.09 fold enrichment (6-mer frequency, TF over GST control); with ELF4 it was 1.1 fold enrichment (6-mer frequency, TF over GST control); in the assay with ETV2 it was 1.17 fold enrichment (6-mer frequency, TF over GST control); with ETV1 it was 1.06 fold enrichment (6-mer frequency, TF over GST control); with ERF it was 1.03 fold enrichment (6-mer frequency, TF over GST control). In addition, the binding signal in the assay with ETV3L was 1.02 fold enrichment (6-mer frequency, TF over GST control); in the assay with SPDEF it was 1.02 fold enrichment (6-mer frequency, TF over GST control); in the assay with ETV7, 1.01 fold enrichment (6-mer frequency, TF over GST control); with ETV3, 1.05 fold enrichment (6-mer frequency, TF over GST control).
As to ACAAGA, the binding signal was 1.03 fold enrichment (6-mer frequency, TF over GST control) with ETV5; 1.03 fold enrichment (6-mer frequency, TF over GST control) in the assay with ELF4; 1.02 fold enrichment (6-mer frequency, TF over GST control) with ETV7.
As to TAGGAT, the binding signal is 1.07 fold enrichment (6-mer frequency, TF over GST control) in the assay with ERG; 1.06 fold enrichment (6-mer frequency, TF over GST control) with EHF; 1.03 fold enrichment (6-mer frequency, TF over GST control) in the assay with SPIB; 1.03 fold enrichment (6-mer frequency, TF over GST control) with ETV5; 1 fold enrichment (6-mer frequency, TF over GST control) in the assay with ELF4; 1.03 fold enrichment (6-mer frequency, TF over GST control) in the assay with ETV2. The binding signal with ERF was 1.02 fold enrichment (6-mer frequency, TF over GST control); with ETV3L, 1.06 fold enrichment (6-mer frequency, TF over GST control); with ETS2 it was 1.03 fold enrichment (6-mer frequency, TF over GST control); with SPDEF it was 1.22 fold enrichment (6-mer frequency, TF over GST control); in the assay with ETV6, 1.06 fold enrichment (6-mer frequency, TF over GST control).
